In PubChem BioAssay AID1159580 (chemical genetic matrix, 2015):
Several values for one entry are separate records, joined by “and”; a condition that tells them apart may be missing. Equal values may be shown once. Hit rate of the full screen: of about 5,500 compounds, about 2,000 (36%) were called active. Inconclusive results (about 18%) are left out. Rule as the data show it: active = normalized growth mostly below about 0.91 (no sharp cut-off); inconclusive = no clear call, values can overlap the other calls; inactive = mostly above about 0.92. Some of the results follow.

Experiment: chemical genetic growth profiling, strain panel (AID 1159580);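 also: tested at 20 µM; growth read once vehicle control cultures reached saturation at 30 °C; 1 = growth at the plate median or of vehicle wells; lower values mean less growth of the strain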
Conditions: S. cerevisiae deletion strains, growth OD

Measured: normalized growth

COc1ccc2cc3[n+](cc2c1OC)CCc1cc2c(cc1-3)OCO2
active: locus YAL013W, strain DEP1, hits give low values 0.509 | locus YBR229C, strain ROT2, hits give low values 0.762 | locus YCL029C, strain bik1, hits give low values 0.379 | locus YDL035C, strain GPR1, hits give low values 0.278 | locus YDL074C, strain BRE1, hits give low values 0.352 | locus YDL101C, strain DUN1, hits give low values 0.569 | locus YDL134C, strain PPH21, hits give low values 0.398 | locus YDL192W, strain arf1, hits give low values 0.436 | locus YDR101C, strain arx1, hits give low values 0.278 | locus YDR150W, strain NUM1, hits give low values 0.681 | locus YDR162C, strain NBP2, hits give low values 0.533 | locus YDR318W, strain mcm21, hits give low values 0.461 | locus YDR388W, hits give low values 0.365 | locus YDR502C, strain sam2, hits give low values 0.345 | locus YEL061C, strain CIN8, hits give low values 0.567 | locus YER110C, hits give low values 0.452 | locus YER167W, strain BCK2, hits give low values 0.467 | locus YGL078C, strain dbp3, hits give low values 0.854 | locus YGL086W, strain mad1, hits give low values 0.394 | locus YGL248W, strain PDE1, hits give low values 0.3 | locus YGR078C, strain PAC10, hits give low values 0.481 | locus YGR135W, strain pre9, hits give low values 0.318 | locus YGR229C, strain SMI1, hits give low values 0.454 | locus YGR252W, strain gcn5, hits give low values 0.604 | locus YHR030C, strain SLT2, hits give low values 0.664 and 0.844 | locus YHR079C, strain IRE1 (second series), hits give low values 0.439 | locus YHR079C, strain IRE1, hits give low values 0.783 | locus YHR094C, strain hxt1, hits give low values 0.689 | locus YHR129C, strain ARP1, hits give low values 0.699 | locus YHR200W, strain rpn10, hits give low values 0.518 | locus YIL066C, strain RNR3, hits give low values 0.373 | locus YIL073C, strain SPO22, hits give low values 0.209 | locus YIR030C, strain dcg1, hits give low values 0.521 | locus YJL095W, strain BCK1, hits give low values 0.417 and 0.79 | locus YJL134W, strain LCB3, hits give low values 0.874 | locus YJL168C, strain set2, hits give low values 0.826 | locus YJL187C, strain SWE1 (second series), hits give low values 0.291 | locus YJR043C, strain POL32, hits give low values 0.482 | locus YJR066W, strain TOR1, hits give low values 0.765
inactive: locus YAL021C, strain ccr4, hits give low values 0.997 | locus YAL026C, strain drs2, hits give low values 0.99 | locus YAL030W, strain snc1, hits give low values 0.996 | locus YBL061C, strain skt5, hits give low values 0.986 | locus YBR009C, strain hhf1, hits give low values 1 | locus YBR021W, strain FUR4, hits give low values 0.847 | locus YBR023C, strain chs3, hits give low values 0.982 | locus YBR171W, strain sec66, hits give low values 0.983 | locus YBR231C, strain swc5, hits give low values 0.985 | locus YBR279W, strain paf1, hits give low values 0.987 | locus YCL011C, strain gbp2, hits give low values 0.998 | locus YCL016C, strain dcc1, hits give low values 0.982 | locus YCL061C, strain MRC1, hits give low values 1.01 | locus YCL069W, strain vba3, hits give low values 0.999 | locus YCR088W, strain abp1, hits give low values 0.98 | locus YDL005C, strain med2, hits give low values 0.984 | locus YDL040C, strain nat1, hits give low values 0.986 | locus YDL185W, strain tfp1, hits give low values 1 | locus YDR001C, strain nth1, hits give low values 0.981 | locus YDR069C, strain doa4, hits give low values 1 | locus YDR137W, strain rgp1, hits give low values 0.979 | locus YDR159W, strain sac3, hits give low values 1.02 | locus YDR195W, strain ref2 0.977 | locus YDR297W, strain sur2, hits give low values 0.99 | locus YDR334W, strain swr1, hits give low values 0.973 | locus YDR335W, strain msn5, hits give low values 0.967 | locus YDR392W, strain spt3, hits give low values 0.984 | locus YEL003W, strain gim4, hits give low values 0.99 | locus YEL037C, strain rad23, hits give low values 0.981 | locus YEL061C, strain CIN8 (second series), hits give low values 0.993 | locus YER015W, strain faa2, hits give low values 0.991 | locus YER016W, strain bim1, hits give low values 0.981 | locus YER111C, strain swi4, hits give low values 1 | locus YER155C, strain BEM2 (second series), hits give low values 0.968 | locus YER155C, strain BEM2, hits give low values 0.957 | locus YFR010W, strain ubp6, hits give low values 0.992 | locus YGL167C, strain pmr1, hits give low values 0.983 | locus YGL173C, strain kem1, hits give low values 0.989 | locus YGL227W, strain vid30, hits give low values 0.989 | locus YGL240W, strain doc1, hits give low values 0.996 | locus YGL253W, strain hxk2, hits give low values 0.988 | locus YHR013C, strain ard1, hits give low values 0.943 | locus YHR027C, strain rpn1, hits give low values 0.998 | locus YHR142W, strain chs7, hits give low values 0.995 | locus YIL125W, strain kgd1, hits give low values 0.966 | locus YJL092W, strain hpr5, hits give low values 0.982 | locus YJL095W, strain BCK1 (second series), hits give low values 1.01 | locus YJL115W, strain asf1, hits give low values 0.986 | locus YJL129C, strain trk1, hits give low values 0.993 | locus YJL154C, strain vps35, hits give low values 0.974 | locus YJL164C, strain tpk1, hits give low values 0.99 | locus YJL166W, strain qcr8, hits give low values 1.01 | locus YJL187C, strain SWE1, hits give low values 0.989
